Common to all, as to assay: DAPPL (digital affinity profiling via proximity ligation, sequencing); 10 mM Tris-HCl pH 7.5, 50 mM NaCl, 1 mM DTT, 4% glycerol, room temperature, 30 min; GST-TFs on glutathione beads, 16-mer random dsDNA library, 0.1% formaldehyde crosslink after washing; high values mean tight binding
What all share (settings): protein: recombinant; tags: N-terminal GST; dsDNA, one strand shown

One assay concerns the target T1, FLI1 (Homo sapiens, UniProt Q01543 1-452).
T1 sequence: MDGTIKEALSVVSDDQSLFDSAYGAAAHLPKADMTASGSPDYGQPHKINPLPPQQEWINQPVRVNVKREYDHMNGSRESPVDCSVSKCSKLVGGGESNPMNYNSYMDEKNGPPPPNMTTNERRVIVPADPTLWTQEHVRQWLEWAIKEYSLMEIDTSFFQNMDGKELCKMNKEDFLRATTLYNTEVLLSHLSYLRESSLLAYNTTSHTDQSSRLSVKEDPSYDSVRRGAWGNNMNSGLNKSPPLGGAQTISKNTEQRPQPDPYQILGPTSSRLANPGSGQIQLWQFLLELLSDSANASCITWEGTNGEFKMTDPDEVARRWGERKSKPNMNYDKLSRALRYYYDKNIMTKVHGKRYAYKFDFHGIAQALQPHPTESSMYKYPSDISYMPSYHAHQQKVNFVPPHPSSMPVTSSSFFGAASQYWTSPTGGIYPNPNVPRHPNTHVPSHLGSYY
In short, it runs like this: (§1)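 After expression in yeast as GST fusions, human transcription factors were bound to glutathione beads, DNA-barcoded and mixed with a tag-only sample. The pools were incubated with 200 nmole of a 16-mer random double-stranded DNA library in Tris/NaCl/DTT/glycerol buffer (30 min, room temperature), washed and crosslinked with 0.1% formaldehyde. Proximity ligation with BsaI/T4 ligase ran for 1 h at 37 °C, before PCR amplification and sequencing on an Illumina NextSeq500. Binding signal is a hexamer's read frequency for a factor divided by its frequency for the tag-only sample.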

In a further assay the target is T2, GABPA (Homo sapiens, UniProt Q06546 1-454).
T2 sequence: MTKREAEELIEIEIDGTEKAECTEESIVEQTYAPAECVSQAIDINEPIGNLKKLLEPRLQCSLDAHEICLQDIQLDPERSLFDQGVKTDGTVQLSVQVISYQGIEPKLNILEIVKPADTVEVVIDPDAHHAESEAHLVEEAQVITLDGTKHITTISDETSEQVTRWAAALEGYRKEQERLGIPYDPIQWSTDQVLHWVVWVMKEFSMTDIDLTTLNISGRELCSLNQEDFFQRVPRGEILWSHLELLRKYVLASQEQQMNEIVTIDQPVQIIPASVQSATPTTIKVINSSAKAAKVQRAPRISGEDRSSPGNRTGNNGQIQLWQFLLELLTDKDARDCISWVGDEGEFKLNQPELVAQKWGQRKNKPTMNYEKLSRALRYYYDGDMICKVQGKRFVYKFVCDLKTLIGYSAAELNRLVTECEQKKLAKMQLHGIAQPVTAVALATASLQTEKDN
In short, it runs like this: as §1

Another assay concerns the target T3, ERG (Homo sapiens, UniProt P11308 1-479).
T3 sequence: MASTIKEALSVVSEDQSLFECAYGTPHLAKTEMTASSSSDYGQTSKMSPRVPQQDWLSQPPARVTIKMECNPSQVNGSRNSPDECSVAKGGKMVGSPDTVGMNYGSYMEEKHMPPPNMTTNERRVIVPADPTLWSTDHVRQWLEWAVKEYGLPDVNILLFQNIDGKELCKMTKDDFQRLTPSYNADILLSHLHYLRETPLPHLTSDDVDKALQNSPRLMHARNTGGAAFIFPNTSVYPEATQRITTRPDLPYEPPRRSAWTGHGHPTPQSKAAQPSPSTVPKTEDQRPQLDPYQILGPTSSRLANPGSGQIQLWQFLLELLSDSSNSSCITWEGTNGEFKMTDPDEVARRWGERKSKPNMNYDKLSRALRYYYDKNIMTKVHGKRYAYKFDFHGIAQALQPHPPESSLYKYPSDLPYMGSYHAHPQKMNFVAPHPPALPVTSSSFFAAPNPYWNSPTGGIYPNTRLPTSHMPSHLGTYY
In short, it runs like this:
as §1

The target in a further assay is ELF1 (Homo sapiens, UniProt P32519 1-619). The procedure, abridged: as §1
Sequence of ELF1 (P32519 whole entry): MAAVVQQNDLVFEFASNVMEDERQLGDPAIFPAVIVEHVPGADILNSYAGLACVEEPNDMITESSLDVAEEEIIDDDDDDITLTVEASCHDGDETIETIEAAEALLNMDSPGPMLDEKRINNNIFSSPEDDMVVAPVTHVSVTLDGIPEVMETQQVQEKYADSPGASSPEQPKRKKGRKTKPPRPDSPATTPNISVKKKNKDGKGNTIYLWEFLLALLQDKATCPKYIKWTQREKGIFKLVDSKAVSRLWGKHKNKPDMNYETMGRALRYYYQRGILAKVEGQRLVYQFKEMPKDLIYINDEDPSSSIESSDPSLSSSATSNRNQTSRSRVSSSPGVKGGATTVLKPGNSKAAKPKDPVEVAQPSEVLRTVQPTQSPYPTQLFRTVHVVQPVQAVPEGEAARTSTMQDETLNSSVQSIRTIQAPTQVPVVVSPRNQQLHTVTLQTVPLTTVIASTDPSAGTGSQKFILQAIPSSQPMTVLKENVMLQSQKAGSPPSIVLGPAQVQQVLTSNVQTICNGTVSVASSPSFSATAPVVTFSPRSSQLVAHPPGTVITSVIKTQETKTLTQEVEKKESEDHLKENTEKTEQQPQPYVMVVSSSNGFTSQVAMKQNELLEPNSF
A further assay concerns the target T4, EHF (Homo sapiens, UniProt Q9NZC4 1-300).
T4 sequence: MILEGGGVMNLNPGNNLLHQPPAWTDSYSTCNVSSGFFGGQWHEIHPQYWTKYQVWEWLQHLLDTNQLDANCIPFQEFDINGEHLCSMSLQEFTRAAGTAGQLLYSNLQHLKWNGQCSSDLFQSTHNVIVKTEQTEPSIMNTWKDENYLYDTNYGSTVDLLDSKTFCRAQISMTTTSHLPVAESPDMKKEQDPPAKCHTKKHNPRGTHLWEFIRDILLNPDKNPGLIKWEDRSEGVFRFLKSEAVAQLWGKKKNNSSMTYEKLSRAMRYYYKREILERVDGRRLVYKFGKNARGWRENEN
The procedure, abridged: as §1

The target of the next assay is SPI1 (Homo sapiens, UniProt P17947 1-270). The procedure, abridged: as §1
A further assay deals with SPIB (Homo sapiens, UniProt Q01892 1-262). In short, it runs like this: as §1
Sequence of SPIB (Q01892 whole entry): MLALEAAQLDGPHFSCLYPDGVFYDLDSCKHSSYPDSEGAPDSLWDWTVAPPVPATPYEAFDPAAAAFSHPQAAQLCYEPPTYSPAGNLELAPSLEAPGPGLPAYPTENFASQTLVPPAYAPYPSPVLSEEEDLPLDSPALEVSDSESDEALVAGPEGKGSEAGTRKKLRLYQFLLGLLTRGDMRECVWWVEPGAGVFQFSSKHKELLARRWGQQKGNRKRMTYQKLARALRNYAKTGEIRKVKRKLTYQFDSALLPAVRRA
The target of a further assay is T5, ELK3 (Homo sapiens, UniProt P41970 1-407).
T5 sequence: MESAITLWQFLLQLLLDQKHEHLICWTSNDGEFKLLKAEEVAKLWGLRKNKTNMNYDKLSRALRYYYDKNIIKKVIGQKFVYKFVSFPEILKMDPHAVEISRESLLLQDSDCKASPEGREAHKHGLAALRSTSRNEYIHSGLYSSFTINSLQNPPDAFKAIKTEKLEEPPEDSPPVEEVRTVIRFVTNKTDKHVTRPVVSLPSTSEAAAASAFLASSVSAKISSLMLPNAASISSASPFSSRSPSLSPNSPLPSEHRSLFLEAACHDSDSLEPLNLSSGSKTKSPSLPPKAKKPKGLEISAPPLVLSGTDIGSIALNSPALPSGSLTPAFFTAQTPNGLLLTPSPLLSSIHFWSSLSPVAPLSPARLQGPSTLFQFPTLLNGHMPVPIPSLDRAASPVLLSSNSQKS
In short, it runs like this:
as §1

The next assay deals with T6, FEV (Homo sapiens, UniProt Q99581 1-238).
T6 sequence: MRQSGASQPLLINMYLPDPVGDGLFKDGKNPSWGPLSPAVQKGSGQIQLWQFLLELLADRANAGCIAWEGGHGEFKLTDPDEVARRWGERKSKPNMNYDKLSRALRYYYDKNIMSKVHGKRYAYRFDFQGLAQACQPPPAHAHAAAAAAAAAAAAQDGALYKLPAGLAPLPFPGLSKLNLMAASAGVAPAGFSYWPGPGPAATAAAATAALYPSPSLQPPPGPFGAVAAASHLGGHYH
The procedure, abridged:
as §1

Another assay concerns the target ETV5 (Homo sapiens, UniProt P41161 1-510). In short, it runs like this: as §1
The target in a further assay is T7, SPIC (Homo sapiens, UniProt Q8N5J4 1-248).
T7 sequence: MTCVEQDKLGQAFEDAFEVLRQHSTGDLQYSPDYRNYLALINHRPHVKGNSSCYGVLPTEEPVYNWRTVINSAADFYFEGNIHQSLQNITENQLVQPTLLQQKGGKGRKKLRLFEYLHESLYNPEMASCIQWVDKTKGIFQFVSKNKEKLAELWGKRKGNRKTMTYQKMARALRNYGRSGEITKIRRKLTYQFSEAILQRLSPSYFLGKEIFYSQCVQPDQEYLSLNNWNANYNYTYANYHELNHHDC
The procedure, abridged: as §1

In another assay the target is ELF4 (Homo sapiens, UniProt Q99607 1-663). In short, it runs like this: as §1
Sequence of ELF4 (Q99607 whole entry): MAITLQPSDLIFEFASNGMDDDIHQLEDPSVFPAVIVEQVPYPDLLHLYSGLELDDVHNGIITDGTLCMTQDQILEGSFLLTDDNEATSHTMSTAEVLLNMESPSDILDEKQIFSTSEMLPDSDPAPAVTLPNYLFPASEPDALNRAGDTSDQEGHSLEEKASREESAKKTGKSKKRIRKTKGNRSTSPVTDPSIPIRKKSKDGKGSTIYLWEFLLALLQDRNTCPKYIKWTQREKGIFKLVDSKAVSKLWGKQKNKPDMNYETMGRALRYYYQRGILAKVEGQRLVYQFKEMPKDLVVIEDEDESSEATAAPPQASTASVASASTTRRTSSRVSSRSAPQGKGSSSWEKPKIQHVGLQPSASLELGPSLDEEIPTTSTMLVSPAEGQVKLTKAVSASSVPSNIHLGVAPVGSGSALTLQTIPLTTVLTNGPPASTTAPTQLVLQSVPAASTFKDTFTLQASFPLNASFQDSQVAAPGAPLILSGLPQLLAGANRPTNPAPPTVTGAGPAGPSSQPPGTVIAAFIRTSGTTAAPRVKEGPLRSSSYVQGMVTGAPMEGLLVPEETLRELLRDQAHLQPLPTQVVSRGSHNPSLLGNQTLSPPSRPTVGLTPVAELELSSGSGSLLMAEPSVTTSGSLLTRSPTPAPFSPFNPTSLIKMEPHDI
The target of another assay is ETV1 (Homo sapiens, UniProt P50549 1-477). The procedure, abridged:
as §1

A further assay concerns the target T8, ERF (Homo sapiens, UniProt P50548 1-548).
T8 sequence: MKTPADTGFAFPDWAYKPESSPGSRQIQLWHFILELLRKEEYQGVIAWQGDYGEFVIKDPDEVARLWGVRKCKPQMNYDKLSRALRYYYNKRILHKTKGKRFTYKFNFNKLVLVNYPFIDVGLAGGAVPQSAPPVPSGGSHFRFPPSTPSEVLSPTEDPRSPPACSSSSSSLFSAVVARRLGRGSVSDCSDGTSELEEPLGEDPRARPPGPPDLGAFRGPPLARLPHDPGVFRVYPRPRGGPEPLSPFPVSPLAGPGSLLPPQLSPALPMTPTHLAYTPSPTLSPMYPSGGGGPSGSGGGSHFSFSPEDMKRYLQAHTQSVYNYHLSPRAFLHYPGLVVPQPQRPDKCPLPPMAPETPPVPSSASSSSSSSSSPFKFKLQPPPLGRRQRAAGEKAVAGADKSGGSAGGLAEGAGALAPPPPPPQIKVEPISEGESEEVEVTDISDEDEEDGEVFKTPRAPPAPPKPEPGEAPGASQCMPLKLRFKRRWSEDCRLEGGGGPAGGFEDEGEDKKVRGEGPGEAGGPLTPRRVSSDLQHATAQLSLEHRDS
The procedure, abridged: as §1

Another assay has as its target T9, ETS2 (Homo sapiens, UniProt P15036 1-469).
T9 sequence: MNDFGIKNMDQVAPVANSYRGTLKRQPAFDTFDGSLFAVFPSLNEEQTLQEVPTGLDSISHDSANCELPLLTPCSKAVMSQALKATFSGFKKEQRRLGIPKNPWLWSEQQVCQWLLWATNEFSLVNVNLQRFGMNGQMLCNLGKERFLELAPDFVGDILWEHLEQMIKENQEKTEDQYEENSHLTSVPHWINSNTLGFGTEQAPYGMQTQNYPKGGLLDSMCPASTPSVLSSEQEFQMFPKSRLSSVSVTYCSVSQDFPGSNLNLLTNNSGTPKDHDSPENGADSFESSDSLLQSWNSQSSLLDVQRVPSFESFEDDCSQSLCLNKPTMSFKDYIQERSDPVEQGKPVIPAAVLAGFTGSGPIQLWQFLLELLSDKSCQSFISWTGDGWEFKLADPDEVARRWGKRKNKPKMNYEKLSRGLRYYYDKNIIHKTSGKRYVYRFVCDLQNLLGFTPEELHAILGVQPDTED
The procedure, abridged:
as §1

The target in a further assay is T10, ELF5 (Homo sapiens, UniProt Q9UKW6-2 1-255).
T10 sequence: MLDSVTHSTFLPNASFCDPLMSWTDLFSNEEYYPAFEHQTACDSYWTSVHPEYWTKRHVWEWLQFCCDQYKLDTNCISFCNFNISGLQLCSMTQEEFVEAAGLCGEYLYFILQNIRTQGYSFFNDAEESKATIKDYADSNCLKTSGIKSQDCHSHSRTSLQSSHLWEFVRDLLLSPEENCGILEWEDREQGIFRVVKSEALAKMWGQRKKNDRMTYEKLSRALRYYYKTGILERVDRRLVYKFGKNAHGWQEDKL
The procedure, abridged:
as §1

The target of the next assay is T11, ETV3 (Homo sapiens, UniProt P41162-2 1-143).
T11 sequence: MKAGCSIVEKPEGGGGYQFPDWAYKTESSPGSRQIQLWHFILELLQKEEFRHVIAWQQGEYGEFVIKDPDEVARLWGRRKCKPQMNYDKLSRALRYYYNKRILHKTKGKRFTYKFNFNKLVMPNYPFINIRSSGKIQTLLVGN
The procedure, abridged: as §1

The next assay deals with ETV6 (Homo sapiens, UniProt P41212 1-452). In short, it runs like this:
as §1

Sequence of ETV5 (P41161 whole entry): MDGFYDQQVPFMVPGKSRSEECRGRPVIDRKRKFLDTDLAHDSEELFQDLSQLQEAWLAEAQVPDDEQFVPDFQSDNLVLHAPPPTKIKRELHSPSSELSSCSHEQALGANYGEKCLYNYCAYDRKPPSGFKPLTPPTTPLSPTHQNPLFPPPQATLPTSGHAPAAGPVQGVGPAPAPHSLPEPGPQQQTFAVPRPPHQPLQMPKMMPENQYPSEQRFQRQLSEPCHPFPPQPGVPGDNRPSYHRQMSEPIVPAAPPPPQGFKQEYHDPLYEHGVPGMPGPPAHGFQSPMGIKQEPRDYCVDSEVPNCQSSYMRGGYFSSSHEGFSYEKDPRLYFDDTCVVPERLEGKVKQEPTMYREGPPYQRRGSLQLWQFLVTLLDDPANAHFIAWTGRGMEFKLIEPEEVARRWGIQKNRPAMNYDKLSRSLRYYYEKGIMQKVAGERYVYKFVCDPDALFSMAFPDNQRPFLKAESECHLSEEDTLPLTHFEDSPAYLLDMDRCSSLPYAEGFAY
Sequence of ETV6 (P41212 whole entry): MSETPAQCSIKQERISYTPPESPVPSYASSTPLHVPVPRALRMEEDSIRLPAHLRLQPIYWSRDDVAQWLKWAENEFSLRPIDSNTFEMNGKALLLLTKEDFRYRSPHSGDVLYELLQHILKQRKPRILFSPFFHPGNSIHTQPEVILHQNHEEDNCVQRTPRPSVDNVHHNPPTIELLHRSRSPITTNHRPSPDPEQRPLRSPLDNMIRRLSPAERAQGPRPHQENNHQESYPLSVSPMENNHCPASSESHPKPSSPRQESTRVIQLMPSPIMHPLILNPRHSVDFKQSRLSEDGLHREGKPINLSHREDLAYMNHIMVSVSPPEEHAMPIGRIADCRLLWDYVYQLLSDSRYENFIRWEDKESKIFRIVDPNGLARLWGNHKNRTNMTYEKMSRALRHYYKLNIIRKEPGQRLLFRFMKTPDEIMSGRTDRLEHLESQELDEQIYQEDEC
Sequence of ETV1 (P50549 whole entry): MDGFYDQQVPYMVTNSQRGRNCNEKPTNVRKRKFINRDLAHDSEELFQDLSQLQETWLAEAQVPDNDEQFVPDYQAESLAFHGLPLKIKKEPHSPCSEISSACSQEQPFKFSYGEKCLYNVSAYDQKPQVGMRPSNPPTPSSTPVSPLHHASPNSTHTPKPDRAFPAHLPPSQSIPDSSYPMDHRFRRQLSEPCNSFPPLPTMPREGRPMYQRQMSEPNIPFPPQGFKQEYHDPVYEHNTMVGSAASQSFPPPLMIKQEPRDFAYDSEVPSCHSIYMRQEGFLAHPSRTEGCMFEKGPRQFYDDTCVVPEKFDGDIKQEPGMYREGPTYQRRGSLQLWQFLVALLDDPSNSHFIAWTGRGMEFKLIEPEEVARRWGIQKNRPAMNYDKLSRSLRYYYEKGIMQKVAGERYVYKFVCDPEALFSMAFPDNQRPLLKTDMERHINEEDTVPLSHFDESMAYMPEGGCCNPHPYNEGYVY

As to CGCTAT, the binding signal with FLI1 was 1.13 fold enrichment (6-mer frequency, TF over GST control); in the assay with GABPA, 1.07 fold enrichment (6-mer frequency, TF over GST control); with ERG it was 1.09 fold enrichment (6-mer frequency, TF over GST control); in the assay with ELF1 it was 1.09 fold enrichment (6-mer frequency, TF over GST control); with EHF, 1.06 fold enrichment (6-mer frequency, TF over GST control); with SPI1 it was 1.11 fold enrichment (6-mer frequency, TF over GST control). Further, the binding signal was 1.12 fold enrichment (6-mer frequency, TF over GST control) with SPIB; 1.13 fold enrichment (6-mer frequency, TF over GST control) with ELK3; 1.04 fold enrichment (6-mer frequency, TF over GST control) with FEV; 1.1 fold enrichment (6-mer frequency, TF over GST control) with ETV5; 1.01 fold enrichment (6-mer frequency, TF over GST control) with SPIC; 1.15 fold enrichment (6-mer frequency, TF over GST control) with ELF4. Besides, the binding signal was 1.09 fold enrichment (6-mer frequency, TF over GST control) with ETV1; 1.16 fold enrichment (6-mer frequency, TF over GST control) with ERF; 1.03 fold enrichment (6-mer frequency, TF over GST control) in the assay with ETS2; 1.16 fold enrichment (6-mer frequency, TF over GST control) with ELF5; 1.14 fold enrichment (6-mer frequency, TF over GST control) in the assay with ETV3; 1.09 fold enrichment (6-mer frequency, TF over GST control) in the assay with ETV6.

(Values after PMC7862700, “An all-to-all approach to the identification of sequence-specific readers for epigenetic DNA modifications on cytosine”.)
